Compound activity (PubChem BioAssay)
HP1b binding inh = inhibitors of HP1-beta chromodomain binding to methylated histone tails | P83916 | actives 0.56% (n = 390,000) | AlphaScreen HP1-beta / biotin-H3K9me3 peptide binding | Potency, µM (top dose mostly 114 µM), without a hit: top-dose activity change, negative = inhibition, usual class: inhibitors; further: potency means the concentration at half of the fitted maximal effect; nearly all actives have a fitted effect of over 70% in size
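Compound inhibition of the preformed complex between 50 nM HP1-beta and 50 nM biotinylated H3K9me3 peptide was read by AlphaScreen. Buffer was PBS pH 7.4 with 0.01% Tween-20. Incubations ran 30 min at room temperature, with 10 ug/mL donor/acceptor beads.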
L3MBTL1 inh = L3MBTL1 (human) inhibition; Potency, µM (titrated, usually from 57.1 µM), for the others: at the top dose activity, negative = inhibition, usual class: inhibitors; Q9Y468; AlphaScreen L3MBTL1–H3K9me1 peptide binding; actives 0.66% (n = 230,000); further: potency means the concentration at half of the fitted maximal effect; on the % scale 0 is the no-effect control and ±100 the full control effect; nearly all actives have a fitted effect of over 60% in size
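AlphaScreen assay: L3MBTL1 (50 nM final) was preincubated 30 min at room temperature with biotinylated H3(1-15)K9me1 peptide (75 nM final), then 30 min with library compounds; streptavidin donor and nickel chelate acceptor beads (10 ug/mL final) added, 30 min dark.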
KDM4E inh = JMJD2E (human) inhibition; actives 1.6% (n = 230,000); B2RXH2; JMJD2E catalytic domain, FDH-coupled NADH fluorescence (FDH is formaldehyde dehydrogenase); Potency, µM (doses to about 57.1 µM), for inactives: at the highest dose activity change, negative = inhibition, usual class: inhibitors; active means well fitted inhibition curve with a large enough effect, not every such curve was filed as active; inconclusive means small, poorly fitted or top-dose-only effect, or another doubt; inactive means no such curve, though single readings can be large or run the other way;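 further: potency means the concentration at half of the fitted maximal effect; 0% = wells with enzyme and -100% = buffer wells without enzyme; nearly all actives have a fitted effect of over 50% in size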
BAZ2B inh = blocks human BAZ2B | AlphaScreen BAZ2B-H3K14Ac peptide displacement | Potency, µM (highest dose often 114 µM), inactives show top-dose activity change, negative = inhibition, usual class: inhibitors | actives 4.4% (n = 360,000); further: potency means the concentration at half of the fitted maximal effect; on the % scale 0 is the no-effect control and ±100 the full control effect; nearly all actives have a fitted effect of over 60% in size
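AlphaScreen displacement of biotin-H3(5-23)K14Ac peptide (50 nM final) from BAZ2B (50 nM final) in PBS pH 7.4, 0.01% Tween-20; complex preformed 30 min RT, then compounds (top 110 uM) 30 min RT, beads 20 min dark.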
JMJD2A Tudor = JMJD2A Tudor domain (human) inhibition | O75164 | AlphaScreen JMJD2A-Tudor / H3K4me3 peptide binding | Potency, µM (titrated, usually from 114 µM), for inactives: at the highest dose activity change, negative = inhibition, actives largely listed as inhibitors | actives 4.4% (n = 390,000) | AID 504339; further: potency means the concentration at half of the fitted maximal effect; on the % scale 0 is the no-effect control and ±100 the full control effect; nearly all actives have a fitted effect of over 50% in size
PI5P4K alpha inh = PI5P4K alpha (human) kinase inhibition. max response, %. P48426. AID 652105. actives 1.2% (n = 330,000). PI5P4Kalpha enzyme, ADP-Glo luminescence, 60 min; hits give low values; active means max response of -50% or lower; inconclusive means between -30% and -50%; inactive means -30% or higher; further: value at the top dose of about 77 µM; on the % scale 0 is the no-effect control and ±100 the full control effect
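Quantitative HTS of the MLSMR library against PI5P4Kalpha with substrate. ATP added last at 5 microM final; room temperature, 60 minutes. Remaining ATP depleted, ADP converted and read as luminescence.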
G9a inh = inhibits human G9a histone lysine methyltransferase, hit confirmation; shares compounds with JMJD2A Tudor; G9a H3K9 monomethylation, AlphaScreen, 2 h; Potency, µM, hits mostly inhibitors; actives 89% (n = 370); AID 588344; further: potency means the concentration at half of the fitted maximal effect; nearly all actives have a fitted effect of over 65% in size
The depositor's hits bear a star; ? = inconclusive; . = not tested or not shown; [ ] = remark or other dose. Only some compounds are listed: those with a hit (about 5.7% of all), similar ones and a draw of the others. Unless noted, the call rests on the fitted dose curve; in most records, active means well fitted curve in the direction sought with a large enough effect; inconclusive means small, poorly fitted or top-dose-only effect, or another doubt; inactive means no such curve, though single readings can be large; an effect the other way counts as inactive or inconclusive.

SMILES	HP1b binding inh	L3MBTL1 inh	KDM4E inh	BAZ2B inh	JMJD2A Tudor	PI5P4K alpha inh	G9a inh
CCN(CC)C(=O)C1CCN(Cc2cccc(OCc3ccccc3)c2)CC1	56.2µM*	-8.4%	?	35.5µM*	50.1µM*	-1.0	28.3*
CCOC(=O)c1cnc(-n2nc(C)cc2C)nc1Nc1ccc(N(C)C)cc1	?	3.16µM*	1.5%	1.78µM*	1.12µM*	-1.8	1.59*
c1ccc(-c2ccc3c(c2)NCCN3)cc1	?	.	?	56.2µM*	44.7µM*	1.4	0.564*
CC1CN(Cc2c(O)ccc3c2oc(=O)c2ccccc23)CC(C)O1 (centres undefined)	?	.	28.2µM*	3.98µM*	10µM*	-4.6	0.282*
CN(C)c1ccc(C(c2nnnn2CCOC(=O)Nc2ccc(Cl)cc2)N2CCOCC2)cc1 (centres undefined)	?	.	-0.9%	44.7µM*	?	4.9	17.8*
Cc1onc(-c2ccccc2)c1C(=O)Nc1nnc(COc2ccc(Cl)cc2)s1	?	-2.2%	?	-34.6%	?	?	0.796*
O=S(=O)(NN1CCOCC1)c1ccc(Br)cc1	40.4%	.	.	-0.3%	-3.4%	-3.7	1.59*
Cc1cc(C)cc(NC(=O)CN2C(=O)CCc3cc(S(=O)(=O)N4CCCCC4)ccc32)c1	39.7%	.	.	-17.5%	-16.9%	.	.
COc1cc(OC)c(C(=O)CCCN2CCCC2)c(OC)c1	21.1%	?	-1.1%	7.7%	-6.5%	-11.8	9.58*
O=C(Nc1ccccc1)c1ccc2ccccc2n1	25.8%	.	-3.0%	-16.1%	-7.9%	-5.1	.
CCN(Cc1ccncc1)Cc1c(O)ccc2ccccc12	?	-12.4%	?	-29.3%	79.4µM*	-0.5	0.356*
O=C(CSc1cccc[n+]1[O-])Nc1ccccc1Oc1ccccc1	?	39.8%	-8.2%	-20.5%	50.1µM*	-10.6	2*
CC(C)(C)C1CCc2c(sc(NC(=O)c3ccncc3)c2C(=O)Nc2ccccc2Cl)C1 (centres undefined)	26.0%	.	.	-27.8%	?	.	?
COc1ccc(OC)c(NC(=O)CSc2ccc(-c3cccs3)nn2)c1	-14.6%	.	.	-18.9%	?	.	10.2*
CCOc1cc(/C=C2\SC(N)=NC2=O)ccc1O	22.6%	-12.8%	.	-10.9%	-6.8%	?	.
CCN(CC)c1ccc(NC(=O)c2cnn3c(C(F)F)cc(-c4ccccc4)nc23)cc1	?	.	.	2.51µM*	8.91µM*	.	4.57*
CC(C)c1ccc(S(=O)(=O)N2CCN(CCC(=O)Nc3ccc(N(C)C)cc3)CC2)cc1	?	-7.3%[11.4 µM]	5.4%	22.4µM*	35.5µM*	6.1	2*
CCOC(=O)NNc1ccccc1	4.2%	11.5%	-15.6%	-3.0%	-11.0%	1.6	.
CC(NS(=O)(=O)c1ccc(Cl)cc1)C(=O)OCC(=O)Nc1ccc(N(C)C)cc1 (centres undefined)	-33.9%	-0.8%	.	?	?	-7.8	3.99*
COc1ccc(C(=O)Nc2sc3c(c2C#N)CCN(C(C)=O)C3)cc1	31.5%	.	?	.	-6.9%	0.4	.
Cc1ccc(OCC(=O)Nc2cccc(-c3nc4ccccc4s3)c2)cc1	-14.4%	.	.	0.5%	-12.3%	.	11.2*
CN(C)C1=NC[C@H](Cc2ccccc2)N1CCCC1CCCC1	32.1%	11.8%	.	?	-26.4%	6.4	2.83*
CN(C)c1ccc(CNS(=O)(=O)c2ccc(-c3cc(C(F)(F)F)on3)s2)cc1	19.0%	.	.	-7.3%	-19.8%	.	.
COc1ccc(Br)cc1CNc1ccc(N2CCOCC2)cc1	?	.	.	28.2µM*	39.8µM*	0.7	3.17*
COc1ccc(OCC(O)CN2CCN(c3ccccc3)CC2)cc1 (centres undefined)	22.0%	34.6%	-4.6%	-11.6%	?	-0.1	.
SMILES	HP1b binding inh	L3MBTL1 inh	KDM4E inh	BAZ2B inh	JMJD2A Tudor	PI5P4K alpha inh	G9a inh
COc1ccc(C(=O)NCC(c2cccnc2)N2CCc3ccccc32)cc1 (centres undefined)	22.2%	.	.	-2.3%	-22.4%	.	.
Cc1cn2c(=O)cc(COc3cccc(NC(=O)c4ccc(C(C)(C)C)cc4)c3)nc2s1	16.4%	.	.	-35.1%	-23.8%	.	?
Oc1ccc2ccccc2c1CN1CCOCC1	?	-17.3%	?	-35.4%	?	-6.4	0.796*
O=C(CSc1n[nH]c(-c2ccccc2Cl)n1)N1CCN(c2ccccc2F)CC1	12.8%[57 µM]	.	.	-2.2%	-16.6%	.	.
COc1cccc(/C=N/NC(=O)c2cc3c(OC)ccc(OC)c3[nH]2)c1O	4.4%	.	.	-2.4%	?	2.8	.
CCN(CC)c1ccc(NC(=O)c2cc(OC)cc(OC)c2)c(C)c1	-33.7%	-5.6%	-10.6%	39.8µM*	?	6.8	3.16*
COc1ccc(C)cc1NC(=O)C1CCC(CNS(=O)(=O)c2ccc3c(c2)CCCC(=O)N3)CC1 (centres undefined)	15.8%	.	.	-3.0%	-8.4%	.	.
CCOc1cccc(CNc2ccc(O)cc2)c1OCc1ccc(Cl)cc1Cl	?	?	?	?	-34.7%	-19.5	2.52*
Cc1ccc(C(=O)Nc2ccccn2)cc1S(=O)(=O)N1CCOCC1	32.0%	3.5%	.	10.3%	-7.6%	10.5	.
COC(=O)[C@@]1(Cc2ccccc2)[C@H]2C(=O)N(C)C(=O)[C@H]2[C@H]2CN=C(SCC3CC3)N21	86.8%	11.0%	.	.	?	0.2	.
Cc1cccc(-n2c(=O)c3c4c(sc3n3cnnc23)CCCC4)c1	26.4%	.	.	-9.7%	-14.5%	.	.
COc1ccc2c(c1)cc1c(=O)n(CC(=O)NCCCc3ccccc3)nc(C)n12	30.2%	.	.	5.9%	-13.8%	.	.
CCN(c1ccc(NC(=O)COC(=O)c2ccc(S(=O)(=O)N3CCCC3)cc2)cc1)C(C)C	16.2%	.	-5.7%	2.9%	-11.9%	.	2.24*
CCC(=O)Nc1ccc(CC)cc1-c1nc2ccccc2n(CC(=O)c2ccc(OC)cc2)c1=O	7.0%	.	.	-15.5%	-19.9%	.	.
CCOc1cccc(CNc2ccc(O)cc2)c1OCc1ccccc1Cl	?	39.8µM*	-0.3%	?	44.7µM*	-19.2	3.16*
COc1ccc(NC(C)c2cc(Cl)ccc2O)cc1 (centres undefined)	70.8µM*	?	?	31.6µM*	8.9%[11.4 µM]	2.0	?
CCN1CCN(C(c2cccc(OC)c2)c2sc3nc(C)nn3c2O)CC1 (centres undefined)	22.4%	13.0%	-6.5%	-0.5%	-24.0%	-3.0	.
COc1ccc(-n2nc3cc(C)c(N)cc3n2)cc1Cl	14.7%	-2.9%	.	79.4µM*	56.2µM*	-17.5	0.502*
COc1cc(NC2c3ccccc3C(=O)N2Cc2ccc3c(c2)OCO3)cc(OC)c1 (centres undefined)	-9.0%	.	-5.4%	?	?	-0.7	.
